# Reference: PubChem BioAssay (Tox21)
# Several values for one entry are separate records, joined by “and”; a condition that tells them apart may be missing. Equal values may be shown once. Inconclusive results are not listed. A call without a number means that no potency is given here. Unmarked numbers belong to inactive results. Activity calls are given as the source filed them. Calls follow the shape of the dose curve; as a rule, active = well fitted curve in the direction sought with a large enough effect in the repeat runs; inconclusive = weak or mixed curves; inactive = no such curve, though single readings can be large; an effect the other way counts as inactive or inconclusive.
# Tests used:
# [1] = A CellTox Green Cytotoxicity Assay to monitor cytotoxicity in HEK293 cells - 40 hour (AID 1224871); also: nearly all actives have a fitted effect of over 45% in size; also: potency is read from the fitted curve at half-maximal effect
# How it was run: (§1)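 Read-out: fluorescence of a cell-impermeant cyanine dye staining DNA of dead cells, proportional to cytotoxicity. HEK293, 600 cells/well with reagent, compound (23 nL DMSO) added after 5 h; reads at 0, 8, 16, 24, 32, 40 h.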
# [2] = qHTS RealTime-Glo MT Cell Viability Assay in HEK293 cells - 16 hour (AID 1224872); also: nearly all actives have a fitted effect of over 50% in size; also: potency is read from the fitted curve at half-maximal effect
# How it was run: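 Quantitative high-throughput screen of the Tox21 10K library in HEK293: cells and RealTime-Glo reagents plated together, compound added at 5 h, luminescence monitored through 40 h at 37 C.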
# [3] = qHTS RealTime-Glo MT Cell Viability Assay in HepG2 cells - 8 hour (AID 1224873); also: nearly all actives have a fitted effect of over 55% in size; also: potency is read from the fitted curve at half-maximal effect
# How it was run: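 HepG2 cells mixed with RealTime-Glo MT reagents (NanoLuc plus cell-permeant prosubstrate) were seeded at 600 cells/well, incubated 5 h at 37 C/5% CO2, then pinned with compounds in DMSO; nonlytic luminescence tracked viability during 40 h treatment.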
# [4] = qHTS RealTime-Glo MT Cell Viability Assay in HEK293 cells - 40 hour (AID 1224874); settings: RealTime-Glo luminescence; max response: active compounds read low; also: nearly all actives have a fitted effect of over 50% in size; also: potency is read from the fitted curve at half-maximal effect
# How it was run: (§2)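 Luminescence readout at each listed time point; HEK293, 600 cells/well, RealTime-Glo MT reagent added with cells; compounds pinned (23 nL in DMSO) after 5 h at 37 C; continuous culture at 37 C.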
# [5] = A CellTox Green Cytotoxicity Assay to monitor cytotoxicity in HEK293 cells - 24 hour (AID 1224875); also: nearly all actives have a fitted effect of over 45% in size; also: potency is read from the fitted curve at half-maximal effect
# How it was run: as §1
# [6] = A CellTox Green Cytotoxicity Assay to monitor cytotoxicity in HepG2 cells - 16 hour (AID 1224876); also: nearly all actives have a fitted effect of over 45% in size; also: potency is read from the fitted curve at half-maximal effect
# How it was run: (§3)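 HepG2, 600 cells/well premixed w/ CellTox Green; 5 h settle, 37 C/5% CO2; pintool cpd add (DMSO); 37 C, 40 h; fluorescence read at 0, 8, 16, 24, 32, 40 h.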
# [7] = A CellTox Green Cytotoxicity Assay to monitor cytotoxicity in HepG2 cells - 24 hour (AID 1224878); also: nearly all actives have a fitted effect of over 45% in size; also: potency is read from the fitted curve at half-maximal effect
# How it was run: as §3
# [8] = A CellTox Green Cytotoxicity Assay to monitor cytotoxicity in HepG2 cells - 40 hour (AID 1224879); also: nearly all actives have a fitted effect of over 40% in size; also: potency is read from the fitted curve at half-maximal effect
# How it was run: as §3
# [9] = qHTS RealTime-Glo MT Cell Viability Assay in HEK293 cells - 0 hour (AID 1224880)
# How it was run: as §2
# [10] = qHTS RealTime-Glo MT Cell Viability Assay in HepG2 cells - 32 hour (AID 1224877); also: nearly all actives have a fitted effect of over 55% in size; also: potency is read from the fitted curve at half-maximal effect
# How it was run: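 Compound treatment began 5 h after plating HepG2 cells (600/well) with NanoLuc luciferase and prosubstrate. Plates stayed at 37 C for 40 h; luminescence was captured at six time points, 0 h through 40 h.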
Structure (SMILES),Potency [1],Potency [2],Potency [3],Potency [4],Potency [5],Potency [6],Potency [7],Potency [8],Potency [9],Potency [10],max response [4]
CCN(Cc1cccnc1)C(=O)c1cccc(Cl)c1[C@]1(C)C(=O)N(Cc2ccc(OC)cc2OC)c2ccc(Cl)cc21,inactive,22.9 µM (active),20.4 µM (active),20.4 µM (active),inactive,inactive,inactive,inactive,inactive,–,–
Oc1c(Cl)cc(Cl)c2cccnc12,9.52 µM (active),inactive,inactive,8.49 µM (active),inactive,inactive,–,8.49 µM (active),inactive,inactive,–
Cc1cccc(S(=O)(=O)O)c1C,inactive,inactive,inactive,–,inactive,–,inactive,inactive,inactive,inactive,-3.36%
CCCCCCCC/C=C\CCCCCCCCOCCO,31.9 µM (active),3.19 µM (active),inactive,3.19 µM (active),inactive,–,63.7 µM (active),63.7 µM (active),inactive,inactive,–
CCCC(c1cc(C(C)(C)C)c(O)cc1C)c1cc(C(C)(C)C)c(O)cc1C,49.6 µM (active),24.8 µM (active),39.4 µM (active),17.6 µM (active),55.6 µM (active),–,39.4 µM (active),31.3 µM (active),inactive,35.1 µM (active),–
CC(=O)SC[C@@H](Cc1ccccc1)C(=O)NCC(=O)OCc1ccccc1,inactive,inactive,inactive,–,inactive,–,inactive,inactive,inactive,inactive,0.0146%
Oc1cc2ccccc2c2ccccc12,15.5 µM (active),6.92 µM (active),11 µM (active),11 µM (active),19.5 µM (active),–,11 µM (active),11 µM (active),–,11 µM (active),–
Cc1oc(-c2ccccc2)nc1CCC(=O)c1ccc(CC2SC(=O)NC2=O)cc1 (stereo not drawn),inactive,inactive,inactive,–,inactive,–,inactive,inactive,inactive,inactive,-22.3%
CCCCCOC(=O)CCCC,inactive,inactive,inactive,–,inactive,inactive,inactive,inactive,inactive,inactive,-0.909%
CCCCCCCCCCCCCCCC[N+](C)(C)CCN(Cc1ccc(OC)cc1)c1ncccn1,19 µM (active),1.34 µM (active),10.7 µM (active),0.952 µM (active),8.49 µM (active),–,6.74 µM (active),6.01 µM (active),inactive,6.01 µM (active),–
CC(C)(C)C(=O)OCOC(=O)C1N2C(=O)CC2S(=O)(=O)C1(C)C (stereo not drawn),inactive,inactive,inactive,–,inactive,–,–,inactive,inactive,inactive,5.75%
CC[C@H]1O[C@]2(CC[C@@H]1C)C[C@@H]1C[C@@H](C/C=C(\C)C[C@@H](C)/C=C/C=C3\CO[C@@H]4[C@H](O)C(C)=C[C@@H](C(=O)O1)[C@]34O)O2,43.3 µM (active),38.5 µM (active),48.5 µM (active),24.3 µM (active),48.5 µM (active),48.5 µM (active),–,27.3 µM (active),inactive,43.3 µM (active),–
Cc1ccc(O)c(C(C)(C)C)c1,43.6 µM (active),inactive,inactive,–,48.9 µM (active),–,43.6 µM (active) and 34.7 µM (active),43.6 µM (active) and 34.7 µM (active),inactive,inactive,-17.7% and -1.19%
O=C(Nc1ccc(Oc2ccc(Cl)cc2)c(Cl)c1)c1cc(I)cc(I)c1O,inactive,inactive,inactive,–,inactive,–,inactive,inactive,–,inactive,2.12%
CCN(C(=O)c1cc(C)cc(OC[C@H](C)Nc2ccncc2)c1)C(C)C,inactive,inactive,inactive,–,inactive,inactive,inactive,inactive,inactive,inactive,-9.99%
Cc1c(C)c2c(c(C)c1O)CCC(C)(COc1ccc(CC3SC(=O)NC3=O)cc1)O2 (stereo not drawn),inactive,43.6 µM (active),inactive,43.6 µM (active),inactive,–,inactive,inactive,inactive,inactive,–
C=CC(=O)OCC(CO)(COCC(COC(=O)C=C)(COC(=O)C=C)COC(=O)C=C)COC(=O)C=C,27.2 µM (active),3.05 µM (active),3.42 µM (active),2.42 µM (active),54.3 µM (active),–,48.4 µM (active),15.3 µM (active),inactive,3.84 µM (active),–
Nc1ccc2c3c(cccc13)-c1ccccc1-2,39.3 µM (active),24.8 µM (active),inactive,27.8 µM (active),44.1 µM (active),–,44.1 µM (active),44.1 µM (active),–,inactive,–

Structure (SMILES),Potency [1],Potency [2],Potency [3],Potency [4],Potency [5],Potency [6],Potency [7],Potency [8],Potency [9],Potency [10],max response [4]
Cc1cc(O)c(C(C)(C)C)cc1Sc1cc(C(C)(C)C)c(O)cc1C,54.8 µM (active),24.5 µM (active),43.6 µM (active),21.8 µM (active),48.9 µM (active),–,54.8 µM (active),48.9 µM (active),inactive,48.9 µM (active),–
O=C(c1ccc(F)cc1)C1CCN(CCn2c(=O)[nH]c3ccccc3c2=O)CC1,inactive,8.49 µM (active),inactive,9.52 µM (active),inactive,–,inactive,–,inactive,inactive,–
CO[Si](CCCNc1ccccc1)(OC)OC,inactive,inactive,inactive,–,inactive,–,inactive,inactive,inactive,inactive,16.6%
CN(C)C(=O)C1(N2CCCCC2)CCN(CC[C@@]2(c3ccc(Cl)c(Cl)c3)CN(C(=O)c3ccccc3)CCO2)CC1,28.9 µM (active),12.9 µM (active),45.8 µM (active),11.5 µM (active),40.8 µM (active),40.8 µM (active),20.4 µM (active),20.4 µM (active),inactive,18.2 µM (active),–
Clc1ccc2n[nH]nc2c1,inactive,inactive,inactive,–,inactive,–,inactive,inactive,inactive,inactive,4.16%
CCCCCCCC/C=C/CCCCCCCC1=NCCN1CCO,30.9 µM (active),21.9 µM (active),43.6 µM (active),19.5 µM (active),24.5 µM (active),–,13.8 µM (active),12.3 µM (active),–,15.5 µM (active),–
CN(C)c1ccc(SC#N)cc1,inactive,inactive,inactive,–,inactive,inactive,inactive,inactive,inactive,inactive,0.13%
OC1(c2ccc(Cl)c(C(F)(F)F)c2)CCN(CCCC(c2ccc(F)cc2)c2ccc(F)cc2)CC1,21.3 µM (active),9.52 µM (active),21.3 µM (active),9.52 µM (active),23.9 µM (active),–,9.52 µM (active),6.74 µM (active),inactive,8.49 µM (active),–
COc1ccc(C(=O)/C(Br)=C\C(=O)O)cc1,24.5 µM (active),38.9 µM (active),inactive,34.7 µM (active),34.7 µM (active),inactive,–,13.8 µM (active),inactive,–,–
CCC(CN)=C(c1ccccc1)c1ccccc1,inactive,inactive,inactive,–,inactive,–,inactive,–,–,inactive,-19.1%
CN(C)[C@@H]1C(=O)C(C(N)=O)=C(O)[C@@]2(O)C(=O)C3=C(O)c4c(O)ccc(Cl)c4[C@@H](O)[C@H]3C[C@@H]12,inactive,inactive,inactive,–,inactive,–,inactive,inactive,inactive,inactive,-2.42%
CC(=O)N1CCN(c2ccc(OC[C@H]3CO[C@](Cn4ccnc4)(c4ccc(Cl)cc4Cl)O3)cc2)CC1,49 µM (active),21.9 µM (active),49 µM (active),21.9 µM (active),43.6 µM (active),–,–,54.9 µM (active),–,49 µM (active),–
NC(=O)N1C(=O)C(C(=O)c2cc(Cl)cs2)c2cc(F)c(Cl)cc21 (stereo not drawn),inactive,inactive,inactive,–,inactive,inactive,inactive,–,–,–,-0.493%
O=C1CCCCCN1SSN1CCCCCC1=O,49 µM (active),inactive,inactive,–,inactive,inactive,–,54.9 µM (active),inactive,–,-12.6%
CCCCCCCCNC(C)C(O)c1ccc(SC(C)C)cc1 (stereo not drawn),16.9 µM (active),10.7 µM (active),21.3 µM (active),8.49 µM (active),16.9 µM (active),–,16.9 µM (active),15.1 µM (active),–,13.4 µM (active),–
CCC(C)(C)C1CCCCC1OC(C)=O (stereo not drawn),inactive,inactive,inactive,–,inactive,–,inactive,inactive,–,inactive,6.6%
ON=C1CCCC1,inactive,22.6 µM (active),inactive,22.6 µM (active),inactive,–,inactive,inactive,inactive,inactive,–
